Data: the supplement of paper PMC10646978
± gives the standard deviation.

Columns and labels:
Settings in all cases: modulator concentration 10 µM
[1] = tested on: RAW-Dual (murine macrophage reporter line); assay: NF-kB reporter (SEAP) activity fold change vs agonist alone; higher = enhanced NF-kB activity
Summary of the method: (§1)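 Compound reached 10 μM final in each well by pin transfer, onto RAW-Dual murine macrophage reporter cells seeded at 50 000 per well in 384-well plates. After 1 hour at 37 °C, the cells were stimulated overnight with a PRR agonist. SEAP in the supernatant was read with QUANTI-Blue at 620 nm absorbance for NF-κB, and Lucia luciferase was read with QUANTI-Luc luminescence for IRF. Each signal was turned into fold change against the mean agonist-only control on the same plate, and two replicate plates were averaged with propagated errors.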

[2] = tested on: RAW-Dual (murine macrophage reporter line); assay: IRF reporter (Lucia luciferase) activity fold change vs agonist alone; higher = enhanced IRF activity
Summary of the method: as §1

[3] = tested on: RAW-Dual (murine macrophage reporter line); assay: viability score (confluency relative to resting cells, overnight) (fraction); higher = more viable, active = viable (0.7 or more)
Summary of the method: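 Two confluency masks, generated with IncuCyte software over all imaged wells, were applied to IncuCyte images of RAW-Dual macrophages. The cells, in 384-well plates, had been exposed overnight to 10 μM final compound. The viability score is confluency as a fraction of resting cells, and a compound met the cutoff only with both masks above 70% of resting cells.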

[4] = agonist: CpG ODN 1826 0.5 ug/mL

Compound | NF-kB reporter [1, 4] | NF-kB reporter ([1]; agonist: LPS 0.1 ug/mL) | NF-kB reporter ([1]; agonist: MPLA […]) | IRF reporter ([2]; agonist: 3'3'-cGAMP 10 ug/mL) | IRF reporter ([2]; agonist: LPS 0.1 ug/mL) | IRF reporter ([2]; agonist: MPLA […]) | viability score [3]
COc1ccc(C=NNc2nc(Nc3ccc(C)cc3Br)nc(N3CCOCC3)n2)c(OC)c1 | 0.238 ± 0.024 | 1.13 ± 0.13 | 1.84 ± 0.18 | 0.649 ± 0.067 | 1.67 ± 0.23 | 2.01 ± 0.27 | 1.05 (active)
CCCCCCCCCCC[C@@H](C[C@@H]1OC(=O)[C@H]1CCCCCC)OC(=O)[C@H](CC(C)C)NC=O | 1.1 ± 0.083 | 0.92 ± 0.058 | 1.02 ± 0.044 | 1.04 ± 0.23 | 0.927 ± 0.048 | 0.923 ± 0.12 | 1 (active)
CCOCCn1c(C2CCN(CCc3ccc(C(C)(C)C(=O)O)cc3)CC2)nc2ccccc21 | 1.29 ± 0.34 | 0.976 ± 0.065 | 1 ± 0.098 | 0.925 ± 0.034 | 1.08 ± 0.13 | 1.04 ± 0.13 | 0.521 (inactive)
CN1CCN(CCCN2c3ccccc3Sc3ccc(Cl)cc32)CC1.O=C(O)/C=C\C(=O)O.O=C(O)/C=C\C(=O)O | 1.01 ± 0.049 | 1.14 ± 0.098 | 2.15 ± 0.15 | 0.14 ± 0.012 | 0.479 ± 0.12 | 0.435 ± 0.13 | 0.86 (active)
CC(C)N(C(=O)c1ccc(C(=O)NCc2ccc(S(N)(=O)=O)cc2)cc1)C(C)C | 0.974 ± 0.057 | 1.07 ± 0.079 | 0.909 ± 0.072 | 0.961 ± 0.033 | 1.51 ± 0.12 | 1.21 ± 0.18 | 1 (active)
CC1CCC2C(C)(CO)C(O)CCC2(C)C12CCC(CO)(CCO)O2 (configuration not stated) | 0.983 ± 0.073 | 0.945 ± 0.049 | 1.02 ± 0.033 | 0.99 ± 0.11 | 0.949 ± 0.048 | 0.952 ± 0.076 | 1 (active)
COc1ccc(-n2nc(C(N)=O)c3c2C(=O)N(c2ccc(N4CCCCC4=O)cc2)CC3)cc1 | 0.793 ± 0.076 | 0.859 ± 0.052 | 1.12 ± 0.12 | 0.994 ± 0.046 | 1.19 ± 0.073 | 1.33 ± 0.11 | 1.01 (active)
O=C(NC1CCC(Oc2ncc(F)cn2)CC1)c1cccc(F)c1 (configuration not stated) | 0.976 ± 0.084 | 1.01 ± 0.079 | 0.913 ± 0.079 | 1.01 ± 0.064 | 1.08 ± 0.088 | 1.04 ± 0.27 | 1.01 (active)
COc1ccc(N2CCN(C(=O)Cc3csc(NC(=O)Nc4ccccc4OC)n3)CC2)cc1 | 0.911 ± 0.069 | 1.03 ± 0.1 | 0.884 ± 0.036 | 0.784 ± 0.043 | 0.922 ± 0.073 | 0.48 ± 0.042 | 0.983 (active)
COC1CC2CCC(C1)N2S(=O)(=O)c1ccc(Br)cc1 (configuration not stated) | 0.93 ± 0.089 | 1.05 ± 0.1 | 0.909 ± 0.04 | 1.01 ± 0.11 | 1.22 ± 0.16 | 1.15 ± 0.24 | 1.01 (active)
O=C(O)c1cc(S(=O)(=O)N2CCCCC2)c(Cl)cc1Cl | 0.937 ± 0.082 | 1.04 ± 0.087 | 0.965 ± 0.12 | 0.912 ± 0.11 | 1.18 ± 0.11 | 1.06 ± 0.28 | 1.01 (active)
Cc1cccc(OCCn2cc(C=Nn3cnnc3)c3ccccc32)c1 | 1.4 ± 0.11 | 1.12 ± 0.095 | 1.31 ± 0.13 | 0.992 ± 0.059 | 1.23 ± 0.11 | 1.5 ± 0.24 | 0.975 (active)
N#Cc1c(N=Cc2ccc(Br)cc2)sc2c1CCCC2 | 0.782 ± 0.075 | 1 ± 0.067 | 0.964 ± 0.033 | 0.896 ± 0.14 | 0.96 ± 0.041 | 1 ± 0.077 | 1 (active)
OC1C=C2CCN3Cc4cc5c(cc4C(C1O)C23)OCO5 (configuration not stated) | 1.1 ± 0.099 | 0.352 ± 0.029 | 1.35 ± 0.14 | 0.678 ± 0.062 | 0.751 ± 0.072 | 1.04 ± 0.19 | 0.71 (active)
COc1ccc(-c2oc3ccc(OC)cc3c2C(=O)Nc2ccccc2C)cc1 | 0.917 ± 0.047 | 1.17 ± 0.092 | 0.959 ± 0.073 | 1 ± 0.055 | 1.1 ± 0.073 | 1.12 ± 0.11 | 1 (active)
CCN(CC)CC#CCOC(=O)C(O)(c1ccccc1)C1CCCCC1 (configuration not stated) | 0.65 ± 0.059 | 1.2 ± 0.094 | 1.18 ± 0.053 | 0.92 ± 0.062 | 1.67 ± 0.11 | 1.3 ± 0.32 | 0.293 (inactive)
O=C(CCCc1ccccc1)NCC1(O)CCCC1 | 0.858 ± 0.079 | 0.968 ± 0.078 | 0.867 ± 0.049 | 0.968 ± 0.05 | 0.977 ± 0.061 | 0.917 ± 0.23 | 1.01 (active)
CC(=O)c1ccc2c3c([nH]c2c1)CCCC3 | 0.792 ± 0.072 | 0.823 ± 0.072 | 1.01 ± 0.092 | 0.936 ± 0.05 | 1.34 ± 0.077 | 1.53 ± 0.15 | 1.01 (active)

Compound | NF-kB reporter [1, 4] | NF-kB reporter ([1]; agonist: LPS 0.1 ug/mL) | NF-kB reporter ([1]; agonist: MPLA […]) | IRF reporter ([2]; agonist: 3'3'-cGAMP 10 ug/mL) | IRF reporter ([2]; agonist: LPS 0.1 ug/mL) | IRF reporter ([2]; agonist: MPLA […]) | viability score [3]
O=C1C=C(c2c(O)ccc3ccccc23)c2ccccc2C1=O | 1.19 ± 0.21 | 0.399 ± 0.055 | 1.66 ± 0.19 | 0.0196 ± 0.0013 | 1.44 ± 0.18 | 0.656 ± 0.074 | 0.556 (inactive)
COC(=O)c1ccc2c(c1)NC(=O)/C2=C(\Nc1ccc(N(C)C(=O)CN2CCN(C)CC2)cc1)c1ccccc1 | 1.34 ± 0.2 | 1.18 ± 0.27 | 1.02 ± 0.063 | 0.325 ± 0.024 | 0.851 ± 0.14 | 0.474 ± 0.041 | 0.998 (active)
O=C(NCc1cccc(Cl)c1)c1cnc2n(c1=O)CCS2 | 1.03 ± 0.11 | 1.02 ± 0.1 | 0.974 ± 0.054 | 0.976 ± 0.035 | 1.04 ± 0.054 | 1.09 ± 0.19 | 0.999 (active)
CN1CCC(OC(c2ccccc2)c2ccccc2)CC1.Cl | 0.827 ± 0.31 | 1.17 ± 0.061 | 1.22 ± 0.087 | 0.638 ± 0.025 | 0.967 ± 0.19 | 1.08 ± 0.1 | 0.992 (active)
CCn1nc(C)c(S(=O)(=O)N2CC3CC2CS3)c1C (configuration not stated) | 0.892 ± 0.039 | 0.936 ± 0.075 | 0.959 ± 0.051 | 1.04 ± 0.055 | 1.17 ± 0.23 | 1.29 ± 0.41 | 0.988 (active)
COc1ccc(Cl)cc1NS(=O)(=O)c1c(C)cc(C)cc1C | 0.993 ± 0.14 | 0.937 ± 0.062 | 1.46 ± 0.12 | 1.24 ± 0.11 | 1.16 ± 0.11 | 1.04 ± 0.12 | 0.982 (active)
Cc1cc(CCNS(=O)(=O)c2cccc(C(F)(F)F)c2)nn1C | 0.898 ± 0.068 | 0.995 ± 0.1 | 0.988 ± 0.06 | 0.96 ± 0.06 | 0.961 ± 0.097 | 1 ± 0.23 | 1 (active)
OCCSCCc1ccncc1 | 1.03 ± 0.083 | 1.05 ± 0.086 | 1.01 ± 0.047 | 1.02 ± 0.23 | 0.995 ± 0.07 | 1.02 ± 0.17 | 1 (active)
Nc1ccn([C@@H]2O[C@H](CO)[C@@H](O)[C@@H]2O)c(=O)n1 | 1.36 ± 0.27 | 1.38 ± 0.13 | 1.38 ± 0.19 | 0.687 ± 0.025 | 1.08 ± 0.16 | 1.14 ± 0.12 | 0.35 (inactive)
Cc1ncsc1C(=O)NC1CCC(F)(F)CC1 | 1.06 ± 0.068 | 1.1 ± 0.088 | 0.991 ± 0.033 | 0.68 ± 0.034 | 1.01 ± 0.057 | 1 ± 0.1 | 0.999 (active)
CC(C)c1noc(CN2CCC(n3nc(C(F)(F)F)n(C)c3=O)CC2)n1 | 0.975 ± 0.13 | 1.11 ± 0.091 | 0.939 ± 0.069 | 0.993 ± 0.05 | 1.08 ± 0.12 | 1.15 ± 0.13 | 1 (active)
Nc1ccn([C@@H]2O[C@H](CO)[C@@H](O)C2(F)F)c(=O)n1 | 1.8 ± 0.25 | 1.07 ± 0.28 | 1.21 ± 0.11 | 1.59 ± 0.088 | 1.61 ± 0.35 | 1.33 ± 0.31 | 0.241 (inactive)
Clc1ccc2nsnc2c1NC1=NCCN1 [Prestw-1182] | 1.14 ± 0.1 | 1.06 ± 0.085 | 0.958 ± 0.044 | 0.965 ± 0.044 | 0.93 ± 0.05 | 1.01 ± 0.13 | 0.995 (active)
O=C(C=Cc1cccc([N+](=O)[O-])c1)NCCc1ccccc1 | 1.01 ± 0.17 | 1 ± 0.12 | 0.948 ± 0.12 | 0.963 ± 0.048 | 1.27 ± 0.24 | 1.32 ± 0.24 | 0.99 (active)
Br.Cc1ccc(-c2csc(N3N=C(c4ccc(F)cc4)CC3c3ccc(C(C)C)cc3)n2)cc1C (configuration not stated) | 0.948 ± 0.083 | 1.01 ± 0.072 | 0.903 ± 0.088 | 0.824 ± 0.027 | 1.35 ± 0.14 | 1.13 ± 0.099 | 1 (active)
O=C(CSc1ncnc2c(-c3ccccc3)c[nH]c12)NCc1ccc(Cl)cc1 | 1.18 ± 0.059 | 1.13 ± 0.089 | 0.796 ± 0.035 | 1.25 ± 0.064 | 1.18 ± 0.093 | 1.24 ± 0.26 | 0.99 (active)
Oc1ccc(Nc2nc(Nc3ccc(O)cc3)nc(N3CCOCC3)n2)cc1 | 0.559 ± 0.13 | 2.28 ± 0.18 | 4.45 ± 0.34 | 0.383 ± 0.016 | 2.4 ± 0.25 | 4.43 ± 1.1 | 0.757 (active)
COC1CCN(c2ccc(C(=O)N3CC(n4cc(COc5ccccc5)nn4)C3)cc2)C1 (configuration not stated) | 1.17 ± 0.099 | 1.13 ± 0.1 | 0.959 ± 0.053 | 0.758 ± 0.043 | 1.12 ± 0.076 | 1.08 ± 0.24 | 0.922 (active)
